A selection: hits, their analogues and other compounds. The true share with any hit is near 4.7%.
ADAM17 inh: inhibits human ADAM17 | P78536 | recombinant ADAM17, EDANS/DABCYL FRET peptide cleavage | inhibition, % at 6.95 µM | actives 0.83% (n = 370,000);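 active = inhibition above the mean of compounds lying between control limits plus 3 SD, set per campaign, cut at about 8.5% in these data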;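 also: 0% = DMSO-only wells as the low control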
rCAG RNA binder: binds r(CAG) RNA repeats | r(CAG) RNA repeat, TO-PRO-1 dye displacement fluorescence | inhibition, % at 3 µM | actives 1.3% (n = 370,000) | AID 651821;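 active = inhibition above the plate cutoff, the mean of all test compounds on that plate plus 3 SD, cut at about 35% in these data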;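 also: 0% = DMSO alone and 100% = 100 µM mitoxantrone as full dye displacement; higher means more dye released from RNA so lower well fluorescence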
MPTP block: blocks calcium-induced mitochondrial swelling; isolated mouse mitochondria, Ca2+ swelling absorbance, 30 min; inhibition, % at 10 µM; actives 1.4% (n = 360,000);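 active = inhibition of 50% or more, scaled per plate between neutral and stimulator controls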;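 also: 0% = DMSO wells given calcium and 100% = 1 mM EGTA wells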
DSG3 Ab inh: blocks pemphigus antibody binding to human desmoglein-3. P32926. DSG3-coupled beads, scFv-anti-DSG3-GFP binding, flow cytometry; stronger effect = lower value. binding (percent of control), % at 10 µM. actives 0.48% (n = 310,000);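 active = binding more than 3 SD below its plate's average and above zero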;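 also: hits lower antibody fragment binding to DSG3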
ADAM10 inh: inhibitors of human ADAM10 | inhibition, % at 7 µM | actives 0.62% (n = 370,000) | O14672 | recombinant ADAM10, EDANS/DABCYL FRET peptide cleavage, 3 h;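 active = inhibition above a per-campaign cutoff equal to the mean of compounds falling between control-based bounds plus 3 SD, cut at about 20% in these data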;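 also: 0% = DMSO wells while the 100% control is not disclosed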
Target sequence (O14672 214-748 limits assumed): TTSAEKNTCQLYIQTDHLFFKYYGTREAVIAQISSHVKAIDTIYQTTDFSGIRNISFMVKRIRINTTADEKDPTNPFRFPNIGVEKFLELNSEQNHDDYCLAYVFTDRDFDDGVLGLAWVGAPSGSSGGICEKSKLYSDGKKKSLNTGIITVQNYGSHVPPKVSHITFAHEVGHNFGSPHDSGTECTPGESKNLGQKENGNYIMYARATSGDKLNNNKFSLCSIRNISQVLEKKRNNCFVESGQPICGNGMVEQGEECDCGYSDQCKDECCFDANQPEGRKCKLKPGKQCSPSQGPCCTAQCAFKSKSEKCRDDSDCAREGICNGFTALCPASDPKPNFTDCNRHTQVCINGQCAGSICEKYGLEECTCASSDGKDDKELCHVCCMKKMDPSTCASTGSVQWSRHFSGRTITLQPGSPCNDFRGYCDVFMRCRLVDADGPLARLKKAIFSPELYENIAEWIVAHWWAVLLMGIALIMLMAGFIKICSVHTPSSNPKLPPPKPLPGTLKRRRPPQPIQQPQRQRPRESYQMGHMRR
KLK7 zymogen act: activators of human kallikrein-7 zymogen; P49862; purified proKLK7, EDANS-DABCYL substrate fluorescence; 100% is mature enzyme control, 0% vehicle; activation, % at 7 µM; actives 0.9% (n = 370,000);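 active = activation above the mean of all tested compounds plus 3 SD, computed per campaign excluding outliers beyond control limits, cut at about 13% in these data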
Target sequence (P49862 whole entry, looked up): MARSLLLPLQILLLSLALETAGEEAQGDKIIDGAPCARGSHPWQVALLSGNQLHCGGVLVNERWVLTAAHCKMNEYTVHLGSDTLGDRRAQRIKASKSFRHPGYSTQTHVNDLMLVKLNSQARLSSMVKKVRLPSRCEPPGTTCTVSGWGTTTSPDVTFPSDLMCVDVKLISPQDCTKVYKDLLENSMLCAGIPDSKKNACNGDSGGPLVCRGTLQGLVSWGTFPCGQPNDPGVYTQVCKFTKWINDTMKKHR
MPTP counter: membrane potential counter-screen of mitochondrial pore inhibitors; shares compounds with MPTP block; isolated mitochondria, Rhodamine 123 fluorescence; inhibition, % at 10 µM; actives 78% (n = 5,000); in the data active = inhibition above about 22%;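 also: 0% = DMSO vehicle and 100% = positive control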
MPTP swell DR: MPTP inhibition, dose response swelling confirmation. actives 58% (n = 780). IC50, µM. isolated mitochondria swelling, absorbance. shares compounds with MPTP block; in the data active = IC50 below about 20 µM
MPTP counter DR: active in counter-screen for permeability transition pore inhibitors; shares compounds with MPTP block; isolated mitochondria counterscreen, fluorescence read-out; IC50, µM; actives 49% (n = 780); in the data active = IC50 below about 80 µM
rCAG binder conf: r(CAG) RNA repeat binding, confirmation; shares compounds with rCAG RNA binder; actives 70% (n = 4,300); inhibition, % at 3 µM; TO-PRO-1 dye displacement fluorescence;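 active = inhibition above a per-plate cutoff, the mean inhibition of sample wells plus 3 SD, cut at about 35% in these data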;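 also: loss of TO-PRO-1 fluorescence as compound displaces dye from 1x1 AA loop RNA; 0% = DMSO only wells and 100% = 100 µM mitoxantrone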
dCAG dye counter: counter-screen for rCAG RNA binders: DNA CAG dye complex inhibitors | actives 94% (n = 4,300) | inhibition, % at 3 µM | d(CAG) DNA oligo TO-PRO-1 dye displacement, fluorescence | shares compounds with rCAG RNA binder;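 active = inhibition above its plate's cutoff, the mean test-well inhibition plus 3 SD, cut at about 4.8% in these data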;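 also: 0% = DNA dye mix with DMSO and 100% = 100 µM mitoxantrone; hits displace the dye from DNA and so lower well fluorescence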
proKLK7 act conf: confirmation of human kallikrein-7 zymogen activators. shares compounds with KLK7 zymogen act. purified proKLK7, EDANS-DABCYL substrate fluorescence; scaled: vehicle 0, mature enzyme 100. activation, % at 7 µM. actives 68% (n = 3,200);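 active = activation, as change over the incubation, above the mean of all tested compounds plus 3 SD, cut at about 13% in these data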
EDANS interfere: fluorescence interference counter-screen for KLK7 activators; shares compounds with KLK7 zymogen act; EDANS-DABCYL substrate fluorescence interference, no enzyme, 4 h; solvent 0%, active enzyme control 100%; activation, % at 7 µM; actives 80% (n = 3,200); AID 686952;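 active = activation above the all-compound mean plus 3 SD, ignoring values outside control-based bounds, cut at about 4.8% in these data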;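 also: value is the 4 h activation minus the activation read at time zero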
ADAM10 confirm: confirmation of inhibitors of human ADAM10. shares compounds with ADAM10 inh. ADAM10 QFRET peptide cleavage, EDANS fluorescence. inhibition, % at 6.95 µM. actives 1% (n = 2,100). AID 743208;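 active = inhibition above about 20% chosen separately for each screening run, limit read from the data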;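 also: 0% = DMSO wells and 100% = marimastat wells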
ADAM17 ctr: counter-screen for ADAM10 exosite inhibitors: inhibitors of human ADAM17. shares compounds with ADAM10 inh. ADAM17 QFRET peptide cleavage, EDANS fluorescence. inhibition, % at 6.95 µM. actives 0.5% (n = 2,100). AID 743214;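 active = mean triplicate inhibition above the solvent-only control wells' mean plus 3 SD, cut at about 12% in these data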;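 also: 0% = DMSO wells and 100% = marimastat wells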
Numbers without * were called inactive; i = inactive; · = no result given.

SMILES | ADAM17 inh | rCAG RNA binder | MPTP block | DSG3 Ab inh | ADAM10 inh | KLK7 zymogen act | MPTP counter | ADAM10 confirm | ADAM17 ctr | others
CC(C)NC(=O)NC(=O)CSc1nnc(COc2ccccc2Cl)o1 | 0.6 | -6.2 | 0.8 | 94.0 | 6.8 | 0.8 | · | · | ·
COc1ccccc1NC(=O)c1c(Nc2ccccc2F)sc(C(=O)Nc2cccc(Cl)c2)c1N | 9.1* | 28.3 | 78.4* | 101.9 | 27.2* | -0.2 | 46.1* | 19.4 | 7.0
O=C(CCN1CCN(Cc2ccccc2)CC1)Nc1ccc(OCc2ccccc2)cc1 | 2.5 | -7.2 | 85.6* | 108.6 | 20.7* | -0.2 | 17.0 | 3.8 | 0.7 | MPTP swell DR=7.34*;MPTP counter DR=13.1*
COc1cc(C=Nn2c(-c3n[nH]c4c3CCC4)n[nH]c2=S)ccc1OCc1ccccc1 | -0.3 | 27.4 | · | · | -4.5 | 0.2 | · | · | ·
Cc1cccc(C(=O)Nc2ccccc2C(=O)OCC(=O)Nc2ccc(C#N)cc2)c1 | 2.8 | 22.5 | 77.3* | 99.3 | 11.1 | 17.3* | 62.4* | · | · | proKLK7 act conf=-0.4;EDANS interfere=-0.9
CC(=O)c1ccc(NC(=S)NC(C)c2ccc(Cl)cc2Cl)cc1 (centres undefined) | 8.0 | 16.6 | 95.3* | 103.6 | 23.9* | 1.1 | 68.8* | 4.2 | 1.2
Cc1noc(C)c1S(=O)(=O)NC(=O)C1(C)CCN1C(=O)c1ccccc1CCc1ccccc1 (centres undefined) | 0.5 | 30.7 | -0.3 | · | -5.9 | -0.1 | · | · | ·
O=C(Nc1ccc2nn(-c3ccccc3)nc2c1)c1ccc2c(c1)OCCO2 | -51.6 | 12.9 | -2.9 | 103.8 | -139.4 | -11.7 | · | · | ·
O=C(N[C@H](C(=O)N1CCC[C@H]1C(=O)NCc1ccccc1)C1CCCCC1)c1ccccc1 | -3.4 | 0.2 | · | · | -3.4 | 0.3 | · | · | ·
COc1cccc(NC(=S)NC(Cc2ccccc2)c2ccccc2)c1 (centres undefined) | 7.4 | 8.9 | 57.1* | 103.5 | 20.5* | 0.6 | 89.7* | 6.0 | 1.5
CCC(=O)NC(c1cccs1)c1cc([N+](=O)[O-])c2cccnc2c1O (centres undefined) | 3.0 | 20.6 | -0.5 | 104.2 | 15.1 | -0.7 | · | · | ·
CCOC(=O)[C@@]12CCCC=C1N(CCc1ccc(Cl)cc1)C(=O)[C@H]2CC(=O)N1CCCCC1 | 2.8 | 3.2 | · | · | 0.6 | -0.2 | · | · | ·
O=C(NC1CCCC1)C1CSCCS(=O)(=O)N1Cc1ccc(F)cc1 (centres undefined) | -3.2 | 2.0 | · | · | -5.6 | -0.2 | · | · | ·
COc1ccccc1-n1c(SCC(=O)c2ccc(O)cc2O)nc2cc([N+](=O)[O-])ccc21 | 7.9 | 49.4* | 88.4* | 105.5 | 25.7* | 0.4 | 66.3* | 9.1 | 2.7 | rCAG binder conf=46.8*;dCAG dye counter=22.3*
CC(C)CC1=NN2C(=N)/C(=C\c3coc4ccccc4c3=O)C(=O)N=C2S1 | -38.5 | -178.0 | 85.9* | 108.6 | -111.6 | 24.0* | 81.5* | · | · | proKLK7 act conf=24.1*;EDANS interfere=22.8*
COC(=O)c1ccc2c(c1)C(C)(C)C(/C=C/c1ccccc1O)=[N+]2C | -39.5 | -36.7 | 74.8* | 105.4 | -48.8 | 32.1* | -22.3 | · | · | proKLK7 act conf=1.3;EDANS interfere=0.2
Cc1ccc(Cl)cc1NC(=S)NCCCSC1CCCCC1 | 2.4 | 0.3 | 99.1* | · | 21.5* | 0.7 | 91.1* | 2.2 | 0.8
O=S(=O)(NCC(Nc1ccc(Cl)cc1)c1ccccc1)c1ccc(Cl)cc1 (centres undefined) | 6.9 | 13.6 | 86.8* | 102.0 | 22.7* | 0.3 | 84.6* | 12.4 | 4.5
COC(=O)[C@]12C[C@H](CC(=O)NCC3CCCCC3)C(=O)N(CCc3ccc(OC)c(OC)c3)C1=C[C@H](C1CCCC1)O[C@@H]2C | 6.6 | 4.0 | · | · | 13.4 | 0.8 | · | · | ·
Cc1nnc(SCC(=O)NNC(=O)c2ccc(F)cc2)n1Cc1ccccc1 | -5.8 | 2.5 | -1.2 | 95.8 | -4.2 | -0.8 | · | · | ·
O=C(NC(NC(=S)Nc1ccc(Cl)c(Cl)c1)C(Cl)(Cl)Cl)c1ccco1 (centres undefined) | 8.6 | 12.5 | 99.8* | 100.4 | 28.6* | 2.0 | 99.9* | 3.7 | 1.9
C=CCN1C(=O)[C@H](CC(=O)N2CCOCC2)[C@@]2(C(=O)OCC)CCCC=C12 | -4.1 | 2.0 | · | · | -4.3 | -0.2 | · | · | ·
N#Cc1c(C(F)(F)F)cc(=O)n2c1[nH]c1ccccc12 | i | 6.2 | 91.7* | 104.2 | i | 51.9* | 93.6* | · | · | proKLK7 act conf=64.1*;EDANS interfere=66.4*
O=C(CCC(=O)Nc1ccccc1Cl)NNC(=O)C1CCCCC1 | -3.1 | 0.5 | -2.0 | 89.9 | -5.3 | 0.0 | · | · | ·
COc1ccc(CCNC(=O)c2cc(-c3ccc(C)c(C)c3O)n[nH]2)cc1OC | -2.0 | 6.2 | 8.2 | 97.9 | 6.5 | -0.6 | · | · | ·
O=C(Cn1nc(-c2ccccc2)ccc1=O)NCCc1ccc(F)cc1 | 0.2 | 1.8 | · | · | -2.0 | -0.3 | · | · | ·
CCCN(CC(=O)Nc1cc(Cl)cc(Cl)c1)CC(=O)Nc1ccc(F)c(F)c1F | 12.7* | 7.0 | 56.9* | 101.6 | 28.4* | 0.2 | 58.8* | 11.7 | 3.4
COc1cccc(-n2cc(CNCc3cn(C)nc3-c3ccccc3F)cn2)c1 | -3.2 | -4.0 | 0.7 | 345.6 | -1.1 | 0.1 | · | · | ·
CCCCn1nnnc1C1c2ccccc2OCC(=O)N1Cc1ccc2c(c1)OCO2 (centres undefined) | -2.1 | 1.1 | · | · | 1.2 | 0.0 | · | · | ·
Cc1ccc(NC(=O)Cn2c(/C=C/c3ccccc3)nc3ccccc32)cc1C | -35.5 | 20.8 | 63.1* | 101.7 | -156.8 | 29.1* | 60.2* | · | · | proKLK7 act conf=49.3*;EDANS interfere=43.1*

Screening results as filed in PubChem.
